Assay outcomes deposited in PubChem BioAssay by several laboratories.
Anthrax LF prot: anthrax lethal factor protease inhibition. P15917. multiplex microsphere protease cleavage assay, LF. inhibition, % at 10 µM. actives 0.12% (n = 360,000)
Target sequence (P15917 whole entry, looked up): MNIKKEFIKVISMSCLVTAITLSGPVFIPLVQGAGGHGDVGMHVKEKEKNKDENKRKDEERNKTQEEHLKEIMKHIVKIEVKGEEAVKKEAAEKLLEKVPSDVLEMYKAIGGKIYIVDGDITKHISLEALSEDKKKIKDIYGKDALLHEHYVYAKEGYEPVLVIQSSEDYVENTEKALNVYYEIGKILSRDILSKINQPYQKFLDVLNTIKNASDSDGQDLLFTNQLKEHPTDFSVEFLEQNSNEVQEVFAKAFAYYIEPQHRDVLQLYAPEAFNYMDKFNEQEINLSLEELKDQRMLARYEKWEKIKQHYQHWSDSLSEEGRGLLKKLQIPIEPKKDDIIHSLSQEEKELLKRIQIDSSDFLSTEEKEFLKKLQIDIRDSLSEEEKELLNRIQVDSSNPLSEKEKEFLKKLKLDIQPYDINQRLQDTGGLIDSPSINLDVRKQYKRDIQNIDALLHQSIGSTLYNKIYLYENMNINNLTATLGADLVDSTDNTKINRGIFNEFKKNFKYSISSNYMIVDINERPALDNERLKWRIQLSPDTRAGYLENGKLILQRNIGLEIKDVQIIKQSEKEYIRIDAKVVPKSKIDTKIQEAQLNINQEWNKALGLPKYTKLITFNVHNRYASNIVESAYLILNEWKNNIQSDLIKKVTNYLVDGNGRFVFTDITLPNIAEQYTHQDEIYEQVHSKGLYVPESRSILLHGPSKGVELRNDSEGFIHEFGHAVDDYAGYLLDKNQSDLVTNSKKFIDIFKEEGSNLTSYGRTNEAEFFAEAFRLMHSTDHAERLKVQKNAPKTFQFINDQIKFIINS
VHR inh abs: blocks human VHR1 dual specificity phosphatase | AID 1654 | actives 0.52% (n = 290,000) | recombinant VHR phosphatase, pNPP absorbance | P51452 | inhibition, % at 13.3 µM; in the data active = inhibition above about 50%
Autofluor counter: compound fluorescence in toxin protease inhibitor counterscreen | compound autofluorescence counterscreen, microsphere flow cytometry; hits give high values | fluorescence intensity (concentration not given with the values) | actives 3.1% (n = 360,000) | AID 624483; in the data active = fluorescence intensity above about 16000; inconclusive = no clear call, values can overlap the other calls
BoNT-A LC inh2: blocks Botulinum neurotoxin A light chain protease. multiplex microsphere protease substrate cleavage, flow cytometry. inhibition, % at 10 µM. actives 0.17% (n = 360,000). AID 588499
MazF activator: activators of E. coli MazEF toxin-antitoxin RNase; P0AE70; FAM/BHQ RNA-DNA oligo cleavage fluorescence, 5 h; activation, % at 20 µM; actives 0.32% (n = 350,000); AID 504720; in the data active = activation above about 50%
BoNT F protease: BoNT F light chain protease inhibition; Multiplex microsphere protease cleavage assay, flow cytometry; AID 588497; inhibition, % at 10 µM; actives 0.22% (n = 360,000); in the data active = inhibition above about 35%, passing the limit was not always enough; inconclusive = no clear call, values can overlap the other calls
Hits are given with their value; i = inactive; ? = inconclusive; nt = not tested or not shown; + = active, no number. This is a sample that favours compounds with a hit; in the whole collection about 4% have one here. Rule as the data show it, unless noted: active = inhibition above about 30%; inconclusive = no clear call, values can overlap the other calls; inactive = below that.

SMILES	Anthrax LF prot	VHR inh abs	Autofluor counter	BoNT-A LC inh2	MazF activator	BoNT F protease
Cc1ccc(C(=O)NCCN2CCOCC2)cc1S(=O)(=O)N1CCCCC1	i	i	i	i	i	i
O=S(=O)(N1CCCCCC1)N1CCN(S(=O)(=O)N2CCCCC2)CC1	i	i	19718	i	i	i
Cc1ccc(CCNC(=O)CCNS(=O)(=O)c2ccc3c(c2)c(=O)n(C)c(=O)n3C)cc1	i	i	i	i	i	i
CCC(Oc1cc(Cl)ccc1Cl)C(=O)NN1C(=O)C2C3CCC(C3=C(C)C)C2C1=O (stereo not given)	i	i	i	i	i	35
CCN(CC)S(=O)(=O)c1cccc(C(=O)Nc2ccc(C#N)cc2)c1	i	i	16843	i	i	i
CC(C)NC(=O)/C=C/C(=O)O	i	i	i	i	i	i
COc1ccccc1N1CCN(C(=O)CNC(=O)c2cn(-c3ccccc3OC)c(=O)c3ccccc23)CC1	i	i	i	i	i	i
Cc1cnc(C)c(N2CCN(Cc3nc(-c4cccc(F)c4F)oc3C)CC2)n1	i	i	i	i	i	i
COC(=O)C1=C(C)N(C)C(C)=C(C(=O)OC)C1c1ccccn1	i	i	i	i	94	i
CC(O)(CS(=O)(=O)c1ccc(Br)cc1)c1ccccc1 (stereo not given)	i	i	i	i	i	i
Cc1cc(Br)ccc1NC(=O)CNC(=O)CSc1n[nH]c(N)n1	i	i	i	i	i	40.0
CCN1C(=O)NC(=O)/C(=C\c2cn(CC(=O)N3CCCCC3)c3ccccc23)C1=O	i	i	i	i	117.4	i
N#Cc1ccc(OCC(=O)OCC(=O)Nc2ccc(N3CCOCC3)cc2)cc1	i	nt	i	i	i	i
COc1ccc(/C=C/C(=O)c2cc(Cl)ccc2O)c(OC)c1	i	i	i	i	i	i
CCOc1ccc2cc(C#N)c(SCC(=O)N3CCC(C)CC3)nc2c1	i	i	23801	i	i	i
O=C(Nc1ccc(N2CCOCC2)nc1)c1ccc(F)cc1	i	i	22364	i	i	i
COc1ccc(-n2nc(C(=O)NCC(=O)N3CCC4(CC3)OCCO4)c3ccccc3c2=O)c(OC)c1	i	56.2	i	i	i	i
CCCc1cc(=O)[nH]c(SCc2cccc(C)c2)n1	i	i	23596	?	i	i
C[C@H]1COC(=O)CCC/C=C\C[C@H](CC(=O)N(CCO)Cc2ccccc2)C(=O)N1	i	nt	i	i	i	i
FC(F)(F)c1ccc(Sc2nnc(-c3cccs3)n2CC2CCCO2)nc1 (stereo not given)	i	i	i	i	i	i
COc1ccc(/C=C2\SC(c3ccc(C)cc3)=NC2=O)cc1OC	i	i	i	i	+	i
O=C(CCNC(=O)c1ccc(Br)o1)NCc1ccc(Cl)cc1	i	i	20990	i	i	i
CCOc1cc(C2C(C(=O)N3CCCCC3)=C(C)NC3=C2C(=O)CCC3)cc(Br)c1O (stereo not given)	i	i	24537	i	i	i
Cc1nn(Cc2ccc(F)cc2)c(C)c1NC(=O)c1cnn2c1NC(c1ccccc1)CC2C(F)(F)F (stereo not given)	i	i	i	i	i	i
CCOC(=O)C1=C(c2ccccc2)NC(=O)N(C(C)=O)C1c1cccc([N+](=O)[O-])c1 (stereo not given)	i	i	i	i	i	i
SMILES	Anthrax LF prot	VHR inh abs	Autofluor counter	BoNT-A LC inh2	MazF activator	BoNT F protease
CC1=CCC(C(=O)O)C(C(=O)O)C1 (stereo not given)	i	i	22181	i	i	i
O=C(NC(Cc1ccccc1)C(=O)NCc1ccccn1)c1ccco1 (stereo not given)	i	i	17464	i	i	i
CC1=NN(c2ccc(C(=O)OC(C)C)cc2)C(=O)/C1=C\C=C\c1ccco1	i	i	19581	i	i	i
CC(=O)Nc1ccccc1C	i	nt	i	i	i	i
NNC(=O)CN1C(=O)C2(OCCO2)c2ccccc21	i	nt	i	i	i	i
Cc1cccc(C(=O)NCCN(C)C)c1	i	i	i	i	i	i
Cc1occc1-c1nnc(SCC(=O)Nc2ccccc2-c2ccccc2)n1C	i	i	i	i	i	i
COc1cnc(-c2ccccn2)nc1Oc1ccc(Cl)cc1	i	i	16340	i	i	i
CN(C)c1ccc(NC(=O)c2ccc(N3CCOCC3)nc2)cc1	i	52	i	i	i	i
CCOC(=O)N1CCN(C(=O)c2ccc(CS(=O)(=O)c3ccccc3OC)o2)CC1	i	i	20166	?	i	i
O=C(CSc1ncc(C(F)(F)F)cc1Cl)N1CCNC1=O	i	nt	i	i	i	i
Nc1nonc1-c1nc2ccccc2n1Cc1ccc(Cl)cc1	i	i	i	i	i	i
